# In PubChem BioAssay AID1212 (NMMLSC, 2008):
# Unmarked numbers belong to inactive results. Activity calls are given as the source filed them.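 The calls were made as follows: active = blocks over 60% of fluorescent estradiol binding at 10 µM; inactive = the rest.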
# Molecular target: G-protein coupled estrogen receptor 1 (Homo sapiens) (UniProt Q99527)
# Assay: GPR30 competitive binders vs fluorescent estrogen, primary screen, cell-based, Cos7 GPR30-GFP, flow cytometry, 10 µM (AID 1212)
# Details: fluorescent estrogen competition, at 10 µM; hits give high values
SMILES,outcome,inhibition
COc1cccc(C2NCCc3cc(OC)c(OC)cc32)c1 (stereo not given),inactive,
CCOc1cc2c(c([N+](=O)[O-])c1)NC(c1ccc(Br)cc1)C1CC=CC21 (stereo not given),,23%
CC1=CC(C)C2(CO)COC(c3ccccc3O)C1C2C (stereo not given),inactive,
CC(Nc1ccc(N2CCNCC2)cc1[N+](=O)[O-])C12CC3CC(CC(C3)C1)C2 (stereo not given),inactive,
CCCCCCc1cc2c3c(c(=O)oc2cc1OCC(=O)O)CCCC3,inactive,
COc1cc([N+](=O)[O-])cc2c1NC(c1ccccc1Cl)C1CC=CC21 (stereo not given),inactive,
COc1cc([N+](=O)[O-])cc2c1N[C@@H](c1ccc(C(=O)O)cc1)[C@H]1CC=C[C@@H]21,,91% (active)
CCOC(=O)c1c(N)sc2c1CC(C)(C)NC2(C)C,,10%
CCC(Oc1ccc2c3c(c(=O)oc2c1C)CCC3)C(=O)OC (stereo not given),inactive,
Cc1nc2ccccc2n1-c1cc(C(C)(C)C)c(O)c(C(C)(C)C)c1,inactive,
